Sampled rows, rich in hits. Any-hit rate of the full collection: about 4.2%.
V-ATPase pHluor: alters yeast V-ATPase proton transport | response, % at 10 µM | 350,000 tested, 0.37% active | S. cerevisiae, pHLuorin cytosolic pH fluorescence; in the data active = response mostly above about 7.3%, no sharp cut-off; inactive = mostly below about 5.4%; note: actives read high
tim23-1 inh: tim23-1 yeast growth inhibition | S. cerevisiae tim23-1 growth, BacTiter-Glo luminescence, 24 h | inhibition, % at 20 µM | 330,000 tested, 1.3% active;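 active = growth inhibition of the mutant yeast at or above 50%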;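 note: temperature-sensitive mutant grown at 25 °C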
NALP1 yeast inh: blocks the NALP1 inflammasome reconstituted in yeast. inhibition, % at 10 µM. S. cerevisiae NALP1/ASC/caspase-1 growth, X-gal OD620, 72 h. 280,000 tested, 0.61% active; in the data active = inhibition mostly above about 24%, no sharp cut-off; inactive = mostly below about 32%
NLRP3 yeast inh: blocks the NALP3 inflammasome reconstituted in yeast; Yeast reconstituted NLRP3/ASC/caspase-1, beta-gal luminescence, 24 h; inhibition, % at 10 µM; 330,000 tested, 0.39% active;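 active = inhibition of 50% or more; inactive = inhibition below 50%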
tim10-1 inh: tim10-1 yeast growth inhibition; S. cerevisiae tim10-1 ts strain growth, BacTiter-Glo, 24 h; inhibition, % at 20 µM; 330,000 tested, 2.2% active; AID 463190;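 active = inhibition of at least 40%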;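 note: mutant grown at 25 °C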
TIM10 inh: TIM10 yeast growth inhibition; S. cerevisiae TIM10 strain growth, BacTiter-Glo luminescence, 24 h; inhibition, % at 10 µM; 330,000 tested, 1.4% active; AID 463195;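 active = inhibition of 40% or more at the single tested concentration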;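 note: wild-type TIM10 isogenic control strain grown at permissive 25 °C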
NALP3 yeast conf: NALP3 inhibition confirmation in yeast; shares compounds with NLRP3 yeast inh; yeast expressing human NALP3, luminescence; inhibition, % at 10 µM; 1,300 tested, 81% active; in the data active = inhibition above about 48%
Casp1 ASC ctr: active in yeast caspase-1-ASC counter-screen for NALP3 inhibitors. inhibition, % at 10 µM. 1,000 tested, 66% active. yeast expressing Caspase-1-ASC, luminescence counter screen. shares compounds with NLRP3 yeast inh. AID 488784
NALP3 retest: confirmation retest of NALP3 inhibitors in yeast | yeast expressing human NALP3, luminescence read-out | 1,000 tested, 53% active | inhibition, % at 10 µM | AID 488794 | shares compounds with NLRP3 yeast inh
A number is an active result; n = inactive; x = no result shown. Cut-off read from the data, not from the text of the source, unless noted: active = inhibition above about 50%; inactive = the rest.

SMILES | V-ATPase pHluor | tim23-1 inh | NALP1 yeast inh | NLRP3 yeast inh | tim10-1 inh | TIM10 inh | others
Cc1onc(-c2c(Cl)cccc2Cl)c1C(=O)Nc1nc(C(C)(C)C)cs1 | n | n | 36 | n | n | n
CC1(CCc2ccccc2)NC(=O)N(CC(=O)Nc2ccc3c(c2)OCCO3)C1=O (configuration not stated) | n | n | n | n | n | n
O=C(NCc1ccc(F)cc1)c1cc(-c2cccs2)on1 | n | n | n | 51 | n | n | NALP3 yeast conf=69;Casp1 ASC ctr=n;NALP3 retest=n
Cc1nc(NC(=O)CCN2C(=O)C3CC=CCC3C2=O)sc1C (configuration not stated) | n | n | n | n | n | n
CCOC(=O)N1CCN(C(=O)C(=O)Nc2sc3c(c2C(N)=O)CC(C)(C)OC3)CC1 | n | n | n | n | n | n
N#C/C=C/N1CCC(Cc2ccccc2)CC1 | n | n | n | n | n | n
N/C(Cc1ccc([N+](=O)[O-])cc1)=N\OC(=O)COc1ccccc1Cl | n | n | n | n | n | n
CCN(CC)C(=O)c1sc(NC(=O)Cc2ccc(OC)cc2)c(C#N)c1C | n | n | 43 | n | n | n
O=C(c1cccs1)c1coc2ccc(O)cc12 | n | n | n | 67 | n | n | NALP3 yeast conf=86;Casp1 ASC ctr=87;NALP3 retest=76
Brc1ccc(/C=N/Nc2ncnc3c2cnn3Cc2ccccc2)cc1 | n | n | 30 | n | n | n
Cc1cc(C)cc(NC(=O)N2CCCN(Cc3c(F)cccc3Cl)CC2)c1 | n | n | n | n | n | n
CSc1nsc(SCC(=O)NCc2ccc(C)cc2)n1 | n | n | n | 51 | n | n | NALP3 yeast conf=62;Casp1 ASC ctr=n;NALP3 retest=n
COc1ccc2cc(-c3ccccc3)c(=O)oc2c1 | n | n | n | 63 | n | n | NALP3 yeast conf=75;Casp1 ASC ctr=68;NALP3 retest=63
O=c1ncn(-c2cccc([N+](=O)[O-])c2)c2ccccc12 | n | n | x | n | n | n
CCc1sc(C(=O)Nc2ccc(N3CCOCC3)cc2)cc1C | n | n | x | n | n | n
COc1ccc(C(CNC(=O)C2COc3ccccc3O2)N2CCCC2)cc1 (configuration not stated) | n | n | x | n | n | n
NCCc1nnc(SCC(=O)Nc2ccc(Br)cc2)o1 | n | n | n | 58 | n | n | NALP3 yeast conf=70;Casp1 ASC ctr=53;NALP3 retest=n
COc1cccc2cc(-c3ccccc3)c(=O)oc12 | n | n | n | 54 | n | n | NALP3 yeast conf=72;Casp1 ASC ctr=58;NALP3 retest=50
CCN(CC)C(=S)SCC(=O)c1ccc(Br)cc1 | n | n | n | 55 | n | n | NALP3 yeast conf=64
CCCCc1nc2cc(C(=O)NCc3cc(C)n(C)n3)ccc2o1 | n | n | n | n | n | n
CC1CCN(C(=O)COC(=O)Cc2c[nH]c3ccccc23)CC1 | 13.1 | n | n | n | n | n
O=C(NC1CC1)c1cc2c(s1)-c1ccccc1OC2 | n | n | 34 | 60 | n | n | NALP3 yeast conf=74;Casp1 ASC ctr=57;NALP3 retest=n
NCCCCCc1nnc(SCc2ccc(Cl)cc2Cl)o1 | n | n | n | n | n | n
Cc1ccc(C(=O)N2CCN(c3ccccn3)CC2)cc1[N+](=O)[O-] | n | n | n | n | n | n
CCN(CC)CCCNC1=C(Cl)C(=O)c2ccccc2C1=O | n | n | n | n | n | n
SMILES | V-ATPase pHluor | tim23-1 inh | NALP1 yeast inh | NLRP3 yeast inh | tim10-1 inh | TIM10 inh | others
Cc1c(C=O)c2ccccn2c1C(=O)c1ccccc1 | n | n | n | 56 | n | n | NALP3 yeast conf=59;Casp1 ASC ctr=55;NALP3 retest=n
COc1ccc(N2C(=S)N=C(Nc3cccc(C)c3)C23CCCCC3)cc1 | n | n | n | n | n | n
Cc1ccc(C)c2c1cc(C)c1nnc(SCC(=O)c3cccs3)n12 | n | n | n | n | n | n
CCc1cc(C(=O)Nc2ccccc2N2CCOCC2)sc1C | n | n | x | 51 | n | n | NALP3 yeast conf=53;Casp1 ASC ctr=n;NALP3 retest=n
CCOc1ccccc1N(CC(=O)Nc1cccnc1)S(C)(=O)=O | n | n | n | n | n | n
COc1ccccc1C1CC(c2ccc(NS(C)(=O)=O)cc2)=NN1C(=O)c1ccccc1 (configuration not stated) | n | n | n | n | n | n
CC1(C)c2ccccc2-n2c1cc1oc(=O)cc(O)c1c2=O | n | n | x | 76.1 | n | n | NALP3 yeast conf=80.0;Casp1 ASC ctr=66.8;NALP3 retest=72.2
Cc1[nH]c2ccccc2c1C(=O)/C=C/c1ccccc1Cl | n | n | n | 61 | n | n | NALP3 yeast conf=n
O=C(N/N=C/C(Cl)=C\c1ccccc1)c1ccco1 | n | n | n | 59 | n | n | NALP3 yeast conf=61;Casp1 ASC ctr=74;NALP3 retest=56
COc1cc(/C=C2\SC(=O)N(CCN)C2=O)ccc1OS(=O)(=O)c1cc(C)ccc1C | n | x | n | x | x | x
O=C(Nc1ccc(Cl)cc1)c1cc2c(cc1O)[nH]c1ccccc12 | n | n | n | 53 | n | n | NALP3 yeast conf=77;Casp1 ASC ctr=72;NALP3 retest=91
O=C(CSc1nnnn1-c1ccc(Cl)cc1)N1CCc2ccccc2C1 | n | n | n | 56 | n | n | NALP3 yeast conf=70;Casp1 ASC ctr=78;NALP3 retest=85
CCCNC(=O)c1cc2cc([N+](=O)[O-])ccc2s1 | n | n | n | 52 | n | n | NALP3 yeast conf=n;Casp1 ASC ctr=n;NALP3 retest=n
CC1CCc2c(N3CCC(O)CC3)c(F)cc3c(=O)c(C(=O)O)cn1c23 (configuration not stated) | n | n | x | n | n | n
Cc1cc2ccccn2c1C(=O)c1ccccc1Br | n | n | n | 57 | n | n | NALP3 yeast conf=55;Casp1 ASC ctr=50;NALP3 retest=n
CC(C)Cn1c(C23CC4CC(CC(C4)C2)C3)n[nH]c1=S | n | n | n | n | n | n
Cc1ccc(C2(C)NC(=O)N(Cc3c(C)noc3C)C2=O)cc1 (configuration not stated) | n | n | 19.4 | n | n | n
CC1CN(c2nc(N(C)c3ccccc3)nc(N)c2[N+](=O)[O-])CC(C)O1 (configuration not stated) | n | n | n | 53 | n | n | NALP3 yeast conf=n;Casp1 ASC ctr=n;NALP3 retest=n
C=CCn1c(SCC(=O)Nc2nnc(CC)s2)nnc1-c1ccncc1 | n | n | n | n | n | n
COC(=O)CC1C(=O)NCCN1C(=O)CSc1nc2ccccc2c(=O)n1CC(C)C (configuration not stated) | n | n | 33.9 | n | n | n
CCCn1c2c(c(O)c(C(=O)Nc3nc(C)cs3)c1=O)CCCC2 | x | x | n | x | x | x
O=C(CSc1nccc(=O)[nH]1)NCc1ccco1 | n | n | 43.2 | n | n | n
CC1CCc2nc3sc4c(c3c(N)c2C1)CCCC4 (configuration not stated) | n | n | 74.1 | 58.7 | n | n | NALP3 yeast conf=n
COc1ccc(OC)c(NC(=O)CCC(=O)Nc2nnc(C(C)C)s2)c1 | n | n | n | n | n | n

Source: PubChem (several laboratories)
